Measured values as given in ChEMBL document CHEMBL4513146, “CO-ADD screening of Karazin Kharkiv National University (Ukraine) compounds”.
Measured potencies and affinities stand elsewhere.

Experiments:
[1] = system: Klebsiella pneumoniae; settings: Concentration 32 ug.mL-1;; ASSAY_TEST Inhibition of Bacterial Growth; detection method Absorption (OD600); MEDIA CAMHB; plate type 384well; NBS; CORNING #3640; time 18 hr
[2] = system: Candida albicans; settings: Concentration 32 ug.mL-1; ASSAY_TEST Inhibition of Fungal Growth; detection method Absorption (OD530)
[3] = system: Cryptococcus neoformans; settings: Concentration 32 ug.mL-1; ASSAY_TEST Inhibition of Fungal Growth; detection method Resazurin; Absorption (OD600-OD570); plate type 384well; NBS; CORNING #3640

Structure (SMILES)	Inhibition [1] [%]	Inhibition [2] [%]	Inhibition [3] [%]
CSc1cccc(NC(=O)Cn2nc3c(Sc4ccc(C)cc4C)nccn3c2=O)c1	-1.53	2.24	-22
COC(=O)c1ccccc1NC(=O)Cn1nc2c(Oc3ccccc3C)nccn2c1=O	8.93	0.12	-8.78
Cc1ccc(-c2ccc3nn(Cc4cccc(F)c4)c(=O)n3n2)cc1C	7.96	2.65	-8.66
O=C(CSc1nnc2n(CC3CCCO3)c(=O)c3sccc3n12)Nc1ccc(F)cc1Cl (stereo not drawn)	1.23	-2.01	-23.1
COCCCNC(=O)CSc1nnc2c(=O)n(Cc3ccccc3)ccn12	17	2.41	-23.49
Cc1cc(C)c(C(=O)CSc2nnc3c(=O)n(-c4ccc(F)cc4)ccn23)cc1C	7.49	4.64	-8.78
Cc1nnc2ccc(S(=O)(=O)N(Cc3cc(F)cc(F)c3)c3ccc(F)cc3)cn12	7.75	0.47	-6.16
O=C(Cn1nc2c(N3CCN(c4ccccc4)CC3)nccn2c1=O)Nc1ccc2c(c1)OCO2	5.9	4.15	-7.4
Cc1ccccc1Nc1cc(C)n2c(=O)n(CCOc3ccc(F)cc3)nc2n1	9.7	-1.22	-5.27
CCOc1ccccc1NC(=O)Cn1nc2c3cc(-c4ccc(Cl)cc4)nn3ccn2c1=O	12.1	2.9	-13.93
Cc1ccc(NC(=O)Cn2nc3c4cc(-c5ccc(Cl)cc5)nn4ccn3c2=O)cc1C	9.71	6.69	-22.86
COc1ccc(CNC(=O)Cn2nc3c(N4CCN(c5ccccc5)CC4)nccn3c2=O)cc1	14.33	4.36	-9.25
O=C(Cn1nc2ccc(-c3ccccc3)nn2c1=O)Nc1ccc(F)cc1	7.53	0.88	-10.36
CCCN(C)c1nccn2c(=O)n(CC(=O)Nc3cccc(Cl)c3F)nc12	7.25	0.78	-6.38
COc1ccc(N(Cc2ccc(F)cc2)S(=O)(=O)c2ccc3nncn3c2)cc1	12.52	2.69	2.37
O=S(=O)(c1ccc2nncn2c1)N(Cc1ccccc1)c1ccc(F)c(F)c1	5.23	3.55	-6.45
CCCc1nnc2c(=O)n(CC(=O)Nc3cccc(C#N)c3)c3ccccc3n12	0.67	-0.31	-17.76
O=C(Cn1nc2c(N3CCSCC3)nc3ccccc3n2c1=O)Nc1ccc(Br)cc1	7.3	11.24	-9.72

Structure (SMILES)	Inhibition [1] [%]	Inhibition [2] [%]	Inhibition [3] [%]
COc1ccc(NC(=O)CSc2nnc3c(=O)n(-c4cccc(F)c4)ccn23)cc1OC	7.43	3.49	-8.06
CCc1ccc(NC(=O)Cn2nc3ccc(SC(C)(C)C)nn3c2=O)cc1	14.6	4.19	-17.5
Cc1nnc2c(SCC(=O)Nc3ccc(F)cc3F)nc3ccccc3n12	16.48	0.69	-22.98
CCCCc1ccc(NC(=O)CSc2nnc3c4cc(-c5ccc(C)cc5)nn4ccn23)cc1	4.94	0.26	-7.77
Cc1ccc(Sc2nccn3c(=O)n(CC(=O)Nc4ccc(Br)cc4C)nc23)c(C)c1	-0.35	-0.15	-17.66
N#Cc1ccc(NC(=O)Cn2nc3c(Oc4ccccc4)nccn3c2=O)cc1	4.51	0.35	-7.22
Cc1ccc(NC(=O)CSc2nc3ccccc3n3cnnc23)c(Br)c1	0.14	3.27	-26.85
O=C(Cn1nc2c(N3CCOCC3)nc3ccccc3n2c1=O)NCc1ccccc1Cl	-0.61	6.61	-3.24
CSc1cccc(NC(=O)Cn2nc3ccc(SC(C)(C)C)nn3c2=O)c1	7.55	2.25	-15.09
O=C(Cn1nc2c(N3CCOCC3)nccn2c1=O)N1CCN(c2ccccc2F)CC1	8.66	0.78	-5.23
O=S(=O)(c1cccn2cnnc12)N(Cc1ccc(F)cc1)c1ccc(F)cc1	4.83	2.44	-6.17
COC(=O)c1ccc(NC(=O)Cn2nc3c(N4CCOCC4)nccn3c2=O)cc1	12.49	2.39	-14.01
COc1ccc(N2CCN(C(=O)Cn3nc4c(Oc5ccccc5)nccn4c3=O)CC2)cc1	15.08	1.75	-7.66
COc1ccc(C)cc1NC(=O)CSc1nc2ccccc2n2cnnc12	9.24	2.39	-3.58
COc1cccc(-n2ccn3c(SC(C)C(=O)c4ccc(C)c(C)c4)nnc3c2=O)c1 (stereo not drawn)	3.32	2.99	-3.88
COc1cc(NC(=O)Cn2nc3ccc(SCc4ccc(Cl)cc4)nn3c2=O)cc(OC)c1	1.27	5.86	-31.85
Cc1cccc(N(C)C(=O)Cn2nc3cc(C)nc(Nc4ccc(C)c(F)c4)n3c2=O)c1	20.18	4.24	-1.47
Cc1cc(C)cc(N(Cc2ccccc2)S(=O)(=O)c2cccn3cnnc23)c1	-6.91	1.52	-4.73
